Bioassay records deposited in PubChem by National Center for Advancing Translational Sciences (NCATS).
HTT-AS promoter: HTT-AS promoter activation. HEK293 HTT-AS promoter firefly luciferase reporter, 24 h; response scale: percent change from vehicle, -100% = no light. Potency, µM (series often up to 57.5 µM), for the others: at the highest dose activity change, positive = activation, actives largely listed as activators. actives 0.24% (n = 48,000); also: nearly all actives have a fitted effect of over 55% in size
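Firefly luciferase signal from promoter-reporter HEK293 cells was scaled between vehicle (0%) and zero RLU (-100%). Compounds were tested at final concentrations of up to 57.5 uM over 24 h at 37 degrees C. PTC124 at 50 uM final served as control inhibitor.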
HTT promoter inh: inhibits huntingtin promoter activity | HEK293 HTT promoter firefly luciferase reporter, 24 h | Potency, µM (highest dose often 57.5 µM), for the others: at the top dose activity change, negative = inhibition, actives largely listed as inhibitors | actives 0.93% (n = 48,000); also: nearly all actives have a fitted effect of over 50% in size
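Firefly luciferase readout (Dual-Glo, 10 min RT) after 24 h, 37 °C compound exposure (final up to 57.5 uM) of HEK293 reporter cells cultured 24 h beforehand; PTC124 at 50 uM final as control inhibitor; activity scaled vehicle 0%, zero RLU -100%.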
NTMT1 inh: NTMT1 methyltransferase inhibition | Q9BV86 | NTMT1 MTase-Glo SAH luminescence, purified enzyme | Potency, µM (top dose mostly 114 µM), inactives show at the top dose activity change, negative = inhibition, hits mostly inhibitors | actives 2.5% (n = 59,000) | AID 1645870;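 also: plate controls were DMSO vehicle for no effect and no enzyme for full effect; nearly all actives have a fitted effect of over 65% in size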
Target sequence (Q9BV86 whole entry, looked up): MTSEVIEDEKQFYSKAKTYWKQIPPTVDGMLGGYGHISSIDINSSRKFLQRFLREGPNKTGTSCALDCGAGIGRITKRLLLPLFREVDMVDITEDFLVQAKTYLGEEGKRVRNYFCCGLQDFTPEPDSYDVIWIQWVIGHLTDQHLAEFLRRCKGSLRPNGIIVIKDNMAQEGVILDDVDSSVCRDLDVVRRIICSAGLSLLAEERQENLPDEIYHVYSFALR
Active calls of the source: *; ? = inconclusive; · = no result shown; ! = a repeat was not active; [ ] = remark or other dose. Shown are actives, neighbours in structure and some others; about 2.4% of the full set was active somewhere. Calls follow the shape of the dose curve; as a rule, active = well fitted curve in the direction sought with a large enough effect; inconclusive = small, poorly fitted or top-dose-only effect, or another doubt; inactive = no such curve, though single readings can be large; an effect the other way counts as inactive or inconclusive. Potency is read from the fitted curve at half-maximal effect.

SMILES | HTT-AS promoter | HTT promoter inh | NTMT1 inh
COc1ccc(NC(=O)CSc2nnc(-c3ccc(C)cc3)o2)cc1 | -7% | 1% | 23%
CCOC(=O)c1ccc(N2C(=O)c3n[nH]c(-c4cccs4)c3C2c2ccc(C(C)C)cc2)cc1 (stereo not given) | -51% | 25µM* | 5%
NC1(c2ccc(NC(=O)c3ccnc(-c4cc(C(=O)O)ccn4)c3)cc2)CC1 | · | · | 2%[57.5 µM]
CC(C(=O)Nc1cc(C#N)ccc1CCCC(=O)O)c1ccc(F)c2ccccc12 (stereo not given) | · | · | 16%[57.5 µM]
Cc1cc2c(s1)c1cnn(Cc3ccc(C)c(F)c3)c(=O)c1n2C | · | · | 79µM*
C=CC(=O)N1CCC[C@H](n2c(=O)n(-c3ccc(Oc4ccccc4)cc3)c3c(N)ncnc32)C1 | · | · | 89µM*
COc1ccccc1N1CCN(S(=O)(=O)c2ccc(-c3ccno3)cc2OC)CC1 | -33% | -20% | 89µM*
Cc1ccc(C2N=C(Nc3nc4ccccc4o3)NC3=C2C(=O)CCC3)s1 (stereo not given) | · | · | 8%
Cc1ccc(C2CC(=O)Nc3cc4c(cc32)OCCO4)cc1Br (stereo not given) | -41% | 25µM* | 0%
COc1ccc(N2C[C@]34C=C[C@H](O3)C(C(=O)O)C4C2=O)cc1OC (stereo not given in full) | · | · | 13%
CC(=O)Nc1cccc2c1c(Sc1ccc(Cl)cc1)c(C)n2CC(=O)O | · | · | -11%[57.5 µM]
O=S(=O)(c1ccc(Cl)cc1)N1CCC(c2ccncc2)CC1 | -8% | -7% | 10%
NC(N)=NN=C(/C=C/c1ccc([N+](=O)[O-])o1)/C=C/c1ccc([N+](=O)[O-])o1 | -80% | ? | 40µM*
CC1(C)O[C@H]2CC(=O)OC[C@@]23C1=C(O)C(=O)[C@]1(C)C3CC[C@@]2(C)[C@H](c3ccoc3)OC(=O)[C@H]3O[C@]321 (stereo not given in full) | · | · | 7%[29.8 µM]
COc1c2c(c(C)c3c1C(=O)OC3)OC1(C)CC(O)C34OC(OC)(CC(OC(C)=O)C3(C)C1C2)OC4(C)C (stereo not given) | · | · | -15%[29.8 µM]
CCOc1ccc(S(=O)(=O)N(C(=O)c2ccncc2)c2ccc3oc(C)c(C(=O)OC)c3c2)cc1 | -72% | 2µM* | 2%
COc1ccccc1NC(=O)c1ccc2ccccc2c1 | · | · | 3%
Cc1cc(C)c(NC(=O)Cn2c(=O)n(Cc3ccc(C(=O)NCc4ccco4)cc3)c(=O)c3sccc32)c(C)c1 | -32% | ? | 50µM*
Cc1ccc(-n2[nH]c(C)c(N=Nc3cccc(-c4cccc(C(=O)O)c4)c3O)c2=O)cc1C | -33% | 1% | 35µM*!
COc1ccc(NC(=O)CCc2nnc3n(C)c(=O)c4sccc4n23)cc1 | 1% | 8% | 6%
COc1ccccc1Nc1ncc2c(n1)CCN(Cc1cc(F)cc(F)c1)C2 | -15% | ? | 1%
Cc1ccc(NC(=O)C2CCCN(S(=O)(=O)c3c(C)n[nH]c3C)C2)cc1Cl (stereo not given) | -44% | ? | ?
Cc1c(Cl)cccc1NC(=O)c1cc2sccc2n1Cc1ccc(F)cc1 | -31% | -30% | 89µM*
COc1ccc(OC)c(Nc2ncnc3c2cnn3-c2cccc(Cl)c2)c1 | -12% | ? | -10%
CC1(C)C[C@@H]2[C@H](C1)[C@@]1(C)C[C@]13C(O)OC[C@]3(O)[C@H]2O (stereo not given in full) | · | · | -3%[57.5 µM]
SMILES | HTT-AS promoter | HTT promoter inh | NTMT1 inh
CC1(C)NC2N(C1=O)c1ccccc1C2(O)CC(C(=O)O)n1cnc2ccccc2c1=O (stereo not given) | · | · | -3%[29.8 µM]
COc1cc(/C=C/C(=O)OC2[C@H](O)CC(O)(C(=O)O)C[C@H]2O)ccc1O (stereo not given in full) | · | · | -4%[29.8 µM]
CC(=O)C1=C(c2ccc(Cl)c(Cl)c2)N(C(C)=O)n2cnnc2S1 | -83% | ? | 56µM*
COc1ccc(CNC(=O)c2cn(-c3cccc(OC)c3)c(=O)c3ccccc23)cc1 | -15% | -9% | 0%
O=Cc1ccc(O)c(O)c1O | -2% | -8% | 18µM*
Cc1ccc2[nH]c(=O)c3cc(C(=O)NCCCN4CCC(C)CC4)sc3c2c1 | -17% | -25% | ?
CC1C(O)C(O)C2C(C(=O)OCCc3ccc(O)cc3)=COC(O[C@@H]3O[C@H](CO)[C@@H](O)[C@H](O)[C@H]3O)C12 (stereo not given in full) | · | · | 0%[29.8 µM]
CC1Oc2cc(cnc2N)-c2c(nn(C)c2C#N)CN(C)C(=O)c2ccc(F)cc21 (stereo not given) | · | · | 16%
Cc1csc(CNc2ncnc3ccc(-c4cccc(Cl)c4)cc23)c1 | · | · | 6%
COc1ccc(C2CC(=O)N3CN(C4CCCCC4)CSC3=C2C#N)c(OC)c1 (stereo not given) | 6% | -10% | 16µM*
COc1ccc(CCNC(=O)CCc2c(C)nc3c(-c4ccc(F)cc4)c(C)nn3c2C)cc1OC | -9% | -11% | -16%
Cc1nn(C(C)C(=O)N2CCN(c3ccc(Cl)cc3)CC2)c(=O)c2cc3occc3n12 (stereo not given) | -56% | 25µM* | 5%
O=C(Nc1cccc(C(=O)O)c1)Nc1nnc(-c2ccncc2)s1 | · | · | 11%
CC1=C(/C=C/C(C)=C\C=C\C(C)=C/C(=O)O)C(C)(C)CCC1 | · | · | -2%[57.5 µM]
O=C(O)c1cccc(Nc2ncnc3ccc(Br)cc23)c1 | -13% | -7% | 20%
CCc1ccc(NC(=O)c2cc(-c3cccs3)on2)cc1 | ? | 55% | 14%
O=C(NCCCNC(=O)c1ccc[nH]c1=O)c1cc(-c2ccccc2)on1 | · | · | 4%[57.5 µM]
COc1ccccc1NC(=O)c1c(C)cc(C)nc1SCC(=O)Nc1ccc(C)cc1 | -29% | ? | 21%
CCN1CCN(Cc2ccc(-c3cc4c(NC(C)c5ccccc5)ncnc4[nH]3)cc2)CC1 (stereo not given) | · | · | 14µM*
CC[C@]1(O)CC2CN(CCc3c([nH]c4ccccc34)[C@@](C(=O)OC)(c3cc4c(cc3OC)N(C)[C@H]3[C@@](O)(C(=O)OC)[C@H](OC(C)=O)[C@]5(CC)C=CCN6CC[C@]43[C@@H]65)C2)C1 (stereo not given in full) | · | · | 45µM*!
CC(C)=CCC/C(C)=C/CC/C(C)=C/CC[C@]1(C)CCc2cc(O)cc(C)c2O1 | · | · | 2%[29.8 µM]
COc1ccc(CCNC(=O)CCc2c(C)nc3cc(-c4cccc(F)c4)nn3c2C)cc1OC | -51% | ? | 89µM*
Cc1ccc(-n2ncc3c(Nc4ccc(Oc5ccccc5)cc4)ncnc32)cc1 | 0% | -6% | 10%
Nc1ccccc1OCCn1c(CCNC(=O)C2CCCCC2)nc2ccccc21 | · | · | 29%
Cc1ccsc1C1N=C(Nc2nc3ccccc3o2)NC2=C1C(=O)CCC2 (stereo not given) | · | · | 6%
SMILES | HTT-AS promoter | HTT promoter inh | NTMT1 inh
Cc1ccc(S(=O)(=O)CCC(=O)N2CCN(c3nc4c(C)c(Cl)ccc4s3)CC2)cc1 | -15% | -25% | 9%
Nc1nc(Nc2ccc3c(c2)CCC(N2CCCC2)CC3)nn1-c1cc2c(nn1)-c1ccccc1CCC2 (stereo not given) | · | · | 40µM*
COc1ccccc1Nc1ncc2c(n1)CCN(CC(C)C)C2 | 13µM* | 29% | -4%
Cc1cccc(N2CCN(C(=O)C3CCN(c4ncnc5c4nc4n5CCCCC4)CC3)CC2)c1C | -34% | ? | 5%
CC(NC(=O)CCCn1c(=O)c2cccn2c2cccnc21)c1ccccc1 (stereo not given) | -7% | 1% | 89µM*
COc1ccc(S(=O)(=O)N(CC(=O)Nc2cc(C)ccc2OC)Cc2ccccc2)cc1 | -5% | -39% | 2.5µM*
